Assay results from article PMC7862700, “An all-to-all approach to the identification of sequence-specific readers for epigenetic DNA modifications on cytosine”.

Key:
Assay in all cases: DAPPL (digital affinity profiling via proximity ligation, sequencing); 10 mM Tris-HCl pH 7.5, 50 mM NaCl, 1 mM DTT, 4% glycerol, room temperature, 30 min; GST-TFs on glutathione beads, 16-mer random dsDNA library, 0.1% formaldehyde crosslink after washing; high values mean tight binding
[1] = target: T1, FEV (Homo sapiens, UniProt Q99581 1-238); conditions: protein: recombinant; tags: N-terminal GST; dsDNA, one strand shown
T1 sequence: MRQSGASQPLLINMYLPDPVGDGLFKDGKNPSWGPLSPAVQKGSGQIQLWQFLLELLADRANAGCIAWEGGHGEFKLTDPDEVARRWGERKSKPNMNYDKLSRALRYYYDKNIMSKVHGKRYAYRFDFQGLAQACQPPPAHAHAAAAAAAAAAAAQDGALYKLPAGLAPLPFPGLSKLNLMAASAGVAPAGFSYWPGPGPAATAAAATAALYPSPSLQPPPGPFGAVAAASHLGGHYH
Method in brief: (§1)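 In yeast, human transcription factors were expressed with a GST fusion, then pulled down on glutathione beads and given DNA barcodes. Pooled with a tag-only sample, they were exposed to 200 nmole of a 16-mer random double-stranded DNA library (Tris/NaCl/DTT/glycerol buffer, room temperature, 30 min), washed, crosslinked with 0.1% formaldehyde, proximity-ligated using BsaI/T4 ligase for 1 h at 37 °C, PCR-amplified and read on an Illumina NextSeq500. Each hexamer's frequency of reads for a factor, divided by the matching frequency for the tag-only sample, gives the binding signal.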

[2] = target: ETV5 (Homo sapiens, UniProt P41161 1-510); conditions: protein: recombinant; tags: N-terminal GST; dsDNA, one strand shown
Chain of ETV5 (P41161 whole entry): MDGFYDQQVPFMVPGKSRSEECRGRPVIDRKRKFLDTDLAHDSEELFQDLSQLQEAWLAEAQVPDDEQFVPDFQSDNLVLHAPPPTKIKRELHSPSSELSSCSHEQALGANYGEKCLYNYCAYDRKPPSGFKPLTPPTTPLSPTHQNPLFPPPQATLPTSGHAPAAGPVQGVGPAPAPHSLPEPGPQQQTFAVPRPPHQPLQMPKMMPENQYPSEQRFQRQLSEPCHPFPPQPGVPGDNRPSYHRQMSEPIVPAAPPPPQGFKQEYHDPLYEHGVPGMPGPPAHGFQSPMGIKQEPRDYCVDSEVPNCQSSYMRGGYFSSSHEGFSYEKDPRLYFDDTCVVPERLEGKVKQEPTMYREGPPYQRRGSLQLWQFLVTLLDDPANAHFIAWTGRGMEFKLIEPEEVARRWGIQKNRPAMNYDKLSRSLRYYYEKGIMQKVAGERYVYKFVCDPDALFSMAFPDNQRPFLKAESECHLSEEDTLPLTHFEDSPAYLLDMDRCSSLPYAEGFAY
Method in brief: as §1

[3] = target: HSF1 (Homo sapiens, UniProt Q00613 1-529); conditions: protein: recombinant; tags: N-terminal GST; chain copies: 3; dsDNA, one strand shown
Chain of HSF1 (Q00613 whole entry): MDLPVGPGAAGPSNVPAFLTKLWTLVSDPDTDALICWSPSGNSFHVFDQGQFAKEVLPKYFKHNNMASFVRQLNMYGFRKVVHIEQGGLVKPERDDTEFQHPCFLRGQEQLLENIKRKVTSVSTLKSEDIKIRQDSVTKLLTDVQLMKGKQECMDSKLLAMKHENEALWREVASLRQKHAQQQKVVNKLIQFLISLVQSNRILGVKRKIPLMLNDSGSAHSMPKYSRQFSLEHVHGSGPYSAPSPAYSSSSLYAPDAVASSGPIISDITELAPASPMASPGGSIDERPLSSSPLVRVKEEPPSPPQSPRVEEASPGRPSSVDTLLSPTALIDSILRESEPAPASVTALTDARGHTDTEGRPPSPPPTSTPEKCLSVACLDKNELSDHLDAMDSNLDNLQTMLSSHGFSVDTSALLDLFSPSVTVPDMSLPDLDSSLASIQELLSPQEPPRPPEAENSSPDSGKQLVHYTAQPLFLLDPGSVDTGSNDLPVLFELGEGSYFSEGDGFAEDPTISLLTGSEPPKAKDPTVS
Method in brief: as §1

[4] = target: T2, SPIC (Homo sapiens, UniProt Q8N5J4 1-248); conditions: protein: recombinant; tags: N-terminal GST; dsDNA, one strand shown
T2 sequence: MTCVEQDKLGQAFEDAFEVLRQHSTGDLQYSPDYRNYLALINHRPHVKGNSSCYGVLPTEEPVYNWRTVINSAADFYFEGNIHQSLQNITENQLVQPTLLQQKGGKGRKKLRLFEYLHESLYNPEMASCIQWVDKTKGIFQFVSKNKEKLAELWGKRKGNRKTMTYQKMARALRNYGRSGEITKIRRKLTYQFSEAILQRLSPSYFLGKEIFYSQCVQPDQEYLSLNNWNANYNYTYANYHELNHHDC
Method in brief: as §1

[5] = target: ELF4 (Homo sapiens, UniProt Q99607 1-663); conditions: protein: recombinant; tags: N-terminal GST; dsDNA, one strand shown
Chain of ELF4 (Q99607 whole entry): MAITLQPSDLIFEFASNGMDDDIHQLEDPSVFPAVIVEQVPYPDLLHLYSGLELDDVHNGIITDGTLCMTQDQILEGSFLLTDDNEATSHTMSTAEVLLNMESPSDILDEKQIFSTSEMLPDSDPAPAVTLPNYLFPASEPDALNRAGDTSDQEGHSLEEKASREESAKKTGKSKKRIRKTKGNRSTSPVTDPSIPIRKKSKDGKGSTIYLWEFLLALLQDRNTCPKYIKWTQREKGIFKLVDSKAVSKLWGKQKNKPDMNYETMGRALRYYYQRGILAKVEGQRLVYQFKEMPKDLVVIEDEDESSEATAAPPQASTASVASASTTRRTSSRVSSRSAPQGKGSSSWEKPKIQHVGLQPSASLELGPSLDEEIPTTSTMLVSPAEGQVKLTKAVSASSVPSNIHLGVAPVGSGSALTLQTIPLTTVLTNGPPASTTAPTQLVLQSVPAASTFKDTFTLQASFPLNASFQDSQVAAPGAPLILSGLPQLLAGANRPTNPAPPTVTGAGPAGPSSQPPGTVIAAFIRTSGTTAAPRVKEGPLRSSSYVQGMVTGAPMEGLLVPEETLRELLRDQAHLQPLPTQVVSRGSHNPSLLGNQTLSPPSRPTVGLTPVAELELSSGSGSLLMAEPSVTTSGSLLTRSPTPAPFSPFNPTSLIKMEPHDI
Method in brief: as §1

[6] = target: T3, ELK4 (Homo sapiens, UniProt P28324-2 1-405); conditions: protein: recombinant; tags: N-terminal GST; dsDNA, one strand shown
T3 sequence: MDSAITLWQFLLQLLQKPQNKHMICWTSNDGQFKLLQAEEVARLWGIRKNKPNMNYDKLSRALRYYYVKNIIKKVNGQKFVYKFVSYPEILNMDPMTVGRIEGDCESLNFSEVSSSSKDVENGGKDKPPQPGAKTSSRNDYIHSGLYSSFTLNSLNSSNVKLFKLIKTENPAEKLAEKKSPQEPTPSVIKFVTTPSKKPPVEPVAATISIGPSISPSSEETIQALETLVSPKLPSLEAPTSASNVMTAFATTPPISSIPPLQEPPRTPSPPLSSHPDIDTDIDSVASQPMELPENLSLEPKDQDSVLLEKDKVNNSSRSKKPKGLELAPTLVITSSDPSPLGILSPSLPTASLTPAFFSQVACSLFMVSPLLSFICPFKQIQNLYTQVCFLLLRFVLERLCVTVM
Method in brief: as §1

[7] = target: T4, ETV2 (Homo sapiens, UniProt O00321 1-342); conditions: protein: recombinant; tags: N-terminal GST; dsDNA, one strand shown
T4 sequence: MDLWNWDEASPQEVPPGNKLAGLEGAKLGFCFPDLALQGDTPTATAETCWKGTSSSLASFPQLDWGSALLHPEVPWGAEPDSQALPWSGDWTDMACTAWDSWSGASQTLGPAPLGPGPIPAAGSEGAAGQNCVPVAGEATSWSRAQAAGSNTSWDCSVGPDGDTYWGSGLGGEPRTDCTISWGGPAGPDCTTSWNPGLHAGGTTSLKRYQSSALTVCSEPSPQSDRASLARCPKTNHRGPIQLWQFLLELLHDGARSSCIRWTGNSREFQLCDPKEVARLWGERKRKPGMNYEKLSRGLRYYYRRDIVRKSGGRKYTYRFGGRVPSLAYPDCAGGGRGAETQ
Method in brief: as §1

[8] = target: T5, ELF3 (Homo sapiens, UniProt P78545 1-371); conditions: protein: recombinant; tags: N-terminal GST; dsDNA, one strand shown
T5 sequence: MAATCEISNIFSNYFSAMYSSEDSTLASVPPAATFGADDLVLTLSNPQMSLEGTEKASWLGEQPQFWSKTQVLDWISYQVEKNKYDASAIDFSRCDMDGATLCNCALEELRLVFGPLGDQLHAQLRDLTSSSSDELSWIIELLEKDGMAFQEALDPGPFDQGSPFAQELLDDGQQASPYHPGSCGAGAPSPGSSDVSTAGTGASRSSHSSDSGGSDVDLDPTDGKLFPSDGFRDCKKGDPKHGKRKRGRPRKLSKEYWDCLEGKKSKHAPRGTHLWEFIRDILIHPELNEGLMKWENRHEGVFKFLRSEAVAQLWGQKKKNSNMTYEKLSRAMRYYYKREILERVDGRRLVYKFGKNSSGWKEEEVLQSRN
Method in brief: as §1

[9] = target: CRX (Homo sapiens, UniProt O43186 1-299); conditions: protein: recombinant; tags: N-terminal GST; dsDNA, one strand shown
Chain of CRX (O43186 whole entry): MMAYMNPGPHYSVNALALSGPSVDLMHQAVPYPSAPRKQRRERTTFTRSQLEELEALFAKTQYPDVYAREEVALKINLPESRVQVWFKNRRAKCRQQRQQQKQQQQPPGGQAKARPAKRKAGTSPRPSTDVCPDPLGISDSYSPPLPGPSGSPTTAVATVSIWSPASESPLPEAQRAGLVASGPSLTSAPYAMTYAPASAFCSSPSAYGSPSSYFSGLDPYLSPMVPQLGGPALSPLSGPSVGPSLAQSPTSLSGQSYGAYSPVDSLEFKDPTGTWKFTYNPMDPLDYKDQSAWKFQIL
Method in brief: as §1

[10] = target: ETV1 (Homo sapiens, UniProt P50549 1-477); conditions: protein: recombinant; tags: N-terminal GST; dsDNA, one strand shown
Chain of ETV1 (P50549 whole entry): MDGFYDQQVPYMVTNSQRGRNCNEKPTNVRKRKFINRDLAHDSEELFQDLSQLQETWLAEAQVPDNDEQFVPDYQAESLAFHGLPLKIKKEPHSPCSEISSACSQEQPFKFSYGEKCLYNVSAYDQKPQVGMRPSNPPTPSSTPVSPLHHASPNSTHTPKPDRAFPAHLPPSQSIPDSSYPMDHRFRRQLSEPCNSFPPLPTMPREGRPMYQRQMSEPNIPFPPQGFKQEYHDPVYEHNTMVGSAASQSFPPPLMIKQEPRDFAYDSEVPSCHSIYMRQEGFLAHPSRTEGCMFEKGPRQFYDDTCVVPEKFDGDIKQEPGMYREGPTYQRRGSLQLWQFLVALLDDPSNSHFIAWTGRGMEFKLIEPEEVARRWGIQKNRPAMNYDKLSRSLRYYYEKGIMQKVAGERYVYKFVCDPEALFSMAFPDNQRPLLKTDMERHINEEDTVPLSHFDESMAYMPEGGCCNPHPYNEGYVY
Method in brief: as §1

[11] = target: T6, ERF (Homo sapiens, UniProt P50548 1-548); conditions: protein: recombinant; tags: N-terminal GST; dsDNA, one strand shown
T6 sequence: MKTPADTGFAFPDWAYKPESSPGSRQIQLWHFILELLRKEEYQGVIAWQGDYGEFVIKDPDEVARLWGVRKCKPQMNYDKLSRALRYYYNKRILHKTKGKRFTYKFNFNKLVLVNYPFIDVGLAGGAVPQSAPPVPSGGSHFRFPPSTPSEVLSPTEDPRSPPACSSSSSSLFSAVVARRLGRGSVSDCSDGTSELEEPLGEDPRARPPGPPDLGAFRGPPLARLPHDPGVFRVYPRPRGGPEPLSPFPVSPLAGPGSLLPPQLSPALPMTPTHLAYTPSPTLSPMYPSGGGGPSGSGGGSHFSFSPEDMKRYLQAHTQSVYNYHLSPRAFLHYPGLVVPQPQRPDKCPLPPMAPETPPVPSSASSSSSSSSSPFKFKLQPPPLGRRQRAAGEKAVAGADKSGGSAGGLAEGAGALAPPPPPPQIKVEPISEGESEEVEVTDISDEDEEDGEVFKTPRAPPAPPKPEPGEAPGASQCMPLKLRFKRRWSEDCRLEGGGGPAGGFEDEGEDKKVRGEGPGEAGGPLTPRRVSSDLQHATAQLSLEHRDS
Method in brief: as §1

[12] = target: T7, ETV3L (Homo sapiens, UniProt Q6ZN32 1-361); conditions: protein: recombinant; tags: N-terminal GST; dsDNA, one strand shown
T7 sequence: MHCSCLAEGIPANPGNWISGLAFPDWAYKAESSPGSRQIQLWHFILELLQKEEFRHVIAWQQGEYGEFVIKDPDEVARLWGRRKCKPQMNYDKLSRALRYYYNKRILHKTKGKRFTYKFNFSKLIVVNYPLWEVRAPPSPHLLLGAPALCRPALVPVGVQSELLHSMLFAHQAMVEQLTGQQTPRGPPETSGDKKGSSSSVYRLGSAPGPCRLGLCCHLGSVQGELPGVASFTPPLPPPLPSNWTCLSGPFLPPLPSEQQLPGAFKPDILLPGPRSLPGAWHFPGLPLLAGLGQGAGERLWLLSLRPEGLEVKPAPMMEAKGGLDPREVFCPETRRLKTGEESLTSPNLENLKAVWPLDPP
Method in brief: as §1

[13] = target: T8, ETS2 (Homo sapiens, UniProt P15036 1-469); conditions: protein: recombinant; tags: N-terminal GST; dsDNA, one strand shown
T8 sequence: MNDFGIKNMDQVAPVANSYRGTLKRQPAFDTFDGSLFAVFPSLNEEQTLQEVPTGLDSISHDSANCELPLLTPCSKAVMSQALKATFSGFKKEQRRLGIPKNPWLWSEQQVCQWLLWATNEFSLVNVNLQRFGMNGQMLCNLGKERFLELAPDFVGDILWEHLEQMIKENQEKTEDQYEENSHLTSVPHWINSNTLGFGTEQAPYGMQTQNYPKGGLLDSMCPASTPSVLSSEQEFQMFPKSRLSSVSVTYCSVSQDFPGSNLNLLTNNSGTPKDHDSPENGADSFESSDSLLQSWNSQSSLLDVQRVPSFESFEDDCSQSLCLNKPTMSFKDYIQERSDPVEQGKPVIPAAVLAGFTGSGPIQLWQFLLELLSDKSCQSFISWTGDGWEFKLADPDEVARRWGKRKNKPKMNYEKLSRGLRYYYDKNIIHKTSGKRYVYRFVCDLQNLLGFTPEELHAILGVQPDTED
Method in brief: as §1

[14] = target: T9, SPDEF (Homo sapiens, UniProt O95238 1-335); conditions: protein: recombinant; tags: N-terminal GST; dsDNA, one strand shown
T9 sequence: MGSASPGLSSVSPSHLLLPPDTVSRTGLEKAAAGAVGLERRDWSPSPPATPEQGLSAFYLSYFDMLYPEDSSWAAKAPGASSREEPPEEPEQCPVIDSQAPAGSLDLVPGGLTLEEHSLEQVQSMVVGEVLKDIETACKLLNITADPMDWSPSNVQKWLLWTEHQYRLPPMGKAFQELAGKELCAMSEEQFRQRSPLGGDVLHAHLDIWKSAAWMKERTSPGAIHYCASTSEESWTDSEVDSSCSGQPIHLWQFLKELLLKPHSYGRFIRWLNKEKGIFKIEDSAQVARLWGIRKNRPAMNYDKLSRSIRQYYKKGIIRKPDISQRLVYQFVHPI
Method in brief: as §1

[15] = target: T10, ETV7 (Homo sapiens, UniProt Q9Y603 1-341); conditions: protein: recombinant; tags: N-terminal GST; dsDNA, one strand shown
T10 sequence: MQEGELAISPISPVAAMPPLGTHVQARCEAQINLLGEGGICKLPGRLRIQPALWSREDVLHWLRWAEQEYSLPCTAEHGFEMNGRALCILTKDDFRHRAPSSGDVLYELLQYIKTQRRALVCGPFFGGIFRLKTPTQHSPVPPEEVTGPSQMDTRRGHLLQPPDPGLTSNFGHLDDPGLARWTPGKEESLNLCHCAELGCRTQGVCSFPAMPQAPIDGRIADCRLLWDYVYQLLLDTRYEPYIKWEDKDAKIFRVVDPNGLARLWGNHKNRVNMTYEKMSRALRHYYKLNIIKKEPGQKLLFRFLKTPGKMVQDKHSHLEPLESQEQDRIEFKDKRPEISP
Method in brief: as §1

[16] = target: T11, ELF5 (Homo sapiens, UniProt Q9UKW6-2 1-255); conditions: protein: recombinant; tags: N-terminal GST; dsDNA, one strand shown
T11 sequence: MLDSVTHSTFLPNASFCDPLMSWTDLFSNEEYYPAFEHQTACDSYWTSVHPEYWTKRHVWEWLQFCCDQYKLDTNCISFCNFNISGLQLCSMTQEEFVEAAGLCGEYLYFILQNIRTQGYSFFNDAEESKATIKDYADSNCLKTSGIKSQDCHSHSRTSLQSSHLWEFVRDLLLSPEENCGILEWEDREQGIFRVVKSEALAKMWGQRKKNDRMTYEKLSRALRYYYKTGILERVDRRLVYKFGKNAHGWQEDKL
Method in brief: as §1

[17] = target: T12, ETV3 (Homo sapiens, UniProt P41162-2 1-143); conditions: protein: recombinant; tags: N-terminal GST; dsDNA, one strand shown
T12 sequence: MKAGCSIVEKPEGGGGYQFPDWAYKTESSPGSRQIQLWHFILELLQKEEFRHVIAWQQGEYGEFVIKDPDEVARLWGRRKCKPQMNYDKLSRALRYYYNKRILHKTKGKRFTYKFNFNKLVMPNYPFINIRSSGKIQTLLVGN
Method in brief: as §1

[18] = target: ETV6 (Homo sapiens, UniProt P41212 1-452); conditions: protein: recombinant; tags: N-terminal GST; dsDNA, one strand shown
Chain of ETV6 (P41212 whole entry): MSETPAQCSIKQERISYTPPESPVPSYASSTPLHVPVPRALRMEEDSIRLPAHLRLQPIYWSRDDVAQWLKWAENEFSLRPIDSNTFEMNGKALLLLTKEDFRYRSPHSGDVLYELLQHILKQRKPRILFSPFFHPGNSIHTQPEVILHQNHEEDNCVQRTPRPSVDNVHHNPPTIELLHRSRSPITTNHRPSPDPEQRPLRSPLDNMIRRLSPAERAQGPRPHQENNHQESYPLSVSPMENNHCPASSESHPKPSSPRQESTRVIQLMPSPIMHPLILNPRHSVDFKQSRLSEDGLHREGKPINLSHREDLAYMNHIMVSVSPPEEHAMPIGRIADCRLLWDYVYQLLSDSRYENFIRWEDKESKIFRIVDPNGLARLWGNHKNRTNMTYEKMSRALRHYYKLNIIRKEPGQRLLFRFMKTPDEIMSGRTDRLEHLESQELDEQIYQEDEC
Method in brief: as §1

Sequence	binding signal [1]	binding signal [2]	binding signal [3]	binding signal [4]	binding signal [5]	binding signal [6]	binding signal [7]	binding signal [8]	binding signal [9]	binding signal [10]	binding signal [11]	binding signal [12]	binding signal [13]	binding signal [14]	binding signal [15]	binding signal [16]	binding signal [17]	binding signal [18]
TAACGA	1.08 fold enrichment (6-mer frequency, TF over GST control)	1.06 fold enrichment (6-mer frequency, TF over GST control)	1.23 fold enrichment (6-mer frequency, TF over GST control)	1.1 fold enrichment (6-mer frequency, TF over GST control)	1.12 fold enrichment (6-mer frequency, TF over GST control)	1.09 fold enrichment (6-mer frequency, TF over GST control)	1.04 fold enrichment (6-mer frequency, TF over GST control)	1.02 fold enrichment (6-mer frequency, TF over GST control)	1.57 fold enrichment (6-mer frequency, TF over GST control)	1.08 fold enrichment (6-mer frequency, TF over GST control)	1.03 fold enrichment (6-mer frequency, TF over GST control)	1.04 fold enrichment (6-mer frequency, TF over GST control)	1.12 fold enrichment (6-mer frequency, TF over GST control)	1.16 fold enrichment (6-mer frequency, TF over GST control)	1.1 fold enrichment (6-mer frequency, TF over GST control)	1.06 fold enrichment (6-mer frequency, TF over GST control)	1.06 fold enrichment (6-mer frequency, TF over GST control)	1.08 fold enrichment (6-mer frequency, TF over GST control)
ATATAT	1.41 fold enrichment (6-mer frequency, TF over GST control)	1.42 fold enrichment (6-mer frequency, TF over GST control)	1.31 fold enrichment (6-mer frequency, TF over GST control)	1.51 fold enrichment (6-mer frequency, TF over GST control)	1.38 fold enrichment (6-mer frequency, TF over GST control)	1.55 fold enrichment (6-mer frequency, TF over GST control)	1.31 fold enrichment (6-mer frequency, TF over GST control)	1.64 fold enrichment (6-mer frequency, TF over GST control)	1.46 fold enrichment (6-mer frequency, TF over GST control)	1.33 fold enrichment (6-mer frequency, TF over GST control)	1.51 fold enrichment (6-mer frequency, TF over GST control)	1.41 fold enrichment (6-mer frequency, TF over GST control)	1.39 fold enrichment (6-mer frequency, TF over GST control)	1.43 fold enrichment (6-mer frequency, TF over GST control)	1.29 fold enrichment (6-mer frequency, TF over GST control)	1.42 fold enrichment (6-mer frequency, TF over GST control)	1.41 fold enrichment (6-mer frequency, TF over GST control)	1.44 fold enrichment (6-mer frequency, TF over GST control)
